Results as given in PubChem BioAssay (NCI).
The panel holds about 83,000 compounds, 20% with a hit somewhere; the sample as a whole holds those more often.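 For each line, cells grew in 96-well plates with the test compound present at a single concentration for 48 hours.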 Unmarked numbers belong to inactive results. The source made the active and inactive calls. How the source made its calls: active means growth percent below 10; inactive means the rest.

What was measured:
Test in all cases: NCI-60 one-dose screen, 48 h (100 = growth as untreated, 0 = no growth, -100 = all killed)
Conditions in all cases: 10 µM unless noted
BT-549 breast = tested on: BT-549 breast
MDA-MB-435 melanoma = tested on: MDA-MB-435 melanoma
SW-620 colon = tested on: SW-620 colon
MCF7 breast = tested on: MCF7 breast
HCT-116 colon = tested on: HCT-116 colon
KM12 colon = tested on: KM12 colon
HCC-2998 colon = tested on: HCC-2998 colon

`O=C(CCN1C(=O)/C(=C/c2ccccc2)SC1=S)N1CCOCC1` was tested, and the growth (BT-549 breast) was 104%, the growth (MDA-MB-435 melanoma) was 81.9% and the growth (SW-620 colon) was 79%. For the same compound, the growth (MCF7 breast) was 40.9%, the growth (HCT-116 colon) was 89.6% and the growth (KM12 colon) was 84.3%.
Work on `CS(=O)(=O)Nc1ccc(-c2nn(-c3ccc(S(C)(=O)=O)cc3)cc2/C=C/C(=O)c2ccc(NC(=O)CO[N+](=O)[O-])cc2)cc1` yielded a growth (BT-549 breast) of 98.7%, a growth (MDA-MB-435 melanoma) of 106% and a growth (SW-620 colon) of 113%. The growth (HCT-116 colon) was 103%, the growth (HCC-2998 colon) was 101% and the growth (KM12 colon) was 106%.
With `COc1cc(/C=C/C(=O)c2ccc(C)cc2)ccc1Oc1nc(NCCO)nc(N2CCOCC2)n1` the growth (MDA-MB-435 melanoma) was 33.1%, the growth (SW-620 colon) was 3.05% (active) and the growth (MCF7 breast) was 9.07% (active). The growth (HCT-116 colon) was -77.2% (active), the growth (HCC-2998 colon) was 93.8% and the growth (KM12 colon) was 20.2%.
`O=C(CSc1nc2sc3c(c2c(=O)n1-c1ccc(Cl)cc1)CCCC3)NNC(=O)Nc1ccc(Cl)c(C(F)(F)F)c1` was tested, and the growth (MDA-MB-435 melanoma) was 46.8%, the growth (SW-620 colon) was 4.66% (active) and the growth (HCT-116 colon) was 13.6%. It also gave a growth (HCC-2998 colon) of 42.4% and a growth (KM12 colon) of 25.9%.
In the case of `COc1cccc(NC2=CC(=O)C(C)=C(C)C2=O)c1`, the growth (MDA-MB-435 melanoma) was 7.25% (active), the growth (SW-620 colon) was 102% and the growth (MCF7 breast) was 64.1%. It also gave a growth (HCT-116 colon) of 10.5% and a growth (KM12 colon) of 98.4%.
With `N#Cc1c(-c2ccc(Cl)cc2)nc(SCc2ccc(F)cc2)nc1N1CCNCC1` the growth (MDA-MB-435 melanoma) was 69.3%, the growth (SW-620 colon) was -80.2% (active) and the growth (MCF7 breast) was -19.3% (active). The growth (HCT-116 colon) was -93.8% (active), the growth (HCC-2998 colon) was -31.8% (active) and the growth (KM12 colon) was 33.6%.
In the case of `COc1ccc(NC(=O)c2sc3nc(-c4cnccn4)cc(-c4cccs4)c3c2N)cc1`, the growth (MDA-MB-435 melanoma) was 71.5%, the growth (SW-620 colon) was 65.2% and the growth (MCF7 breast) was 57.4%. It also gave a growth (HCT-116 colon) of 61.9%, a growth (HCC-2998 colon) of 67.5% and a growth (KM12 colon) of 61%.
Compound `CC(C)(O)c1cncc(-c2ccc3ncnc(N4CCc5cc(F)c(Cl)cc54)c3c2)c1` has a growth (MDA-MB-435 melanoma) of 17.1%, a growth (SW-620 colon) of 40.1% and a growth (MCF7 breast) of 10.8%. For the same compound, the growth (HCT-116 colon) was 30.1%, the growth (HCC-2998 colon) was 34.2% and the growth (KM12 colon) was 35.1%.
With `N[C@@H](Cc1cn(-c2c3ccccc3nc3ccccc23)nn1)C(=O)O` the growth (MDA-MB-435 melanoma) was 104%, the growth (SW-620 colon) was 105% and the growth (MCF7 breast) was 73.9%. The growth (HCT-116 colon) was 106% and the growth (HCC-2998 colon) was 117%.
Work on `C#C[C@]1(O)CC[C@H]2[C@@H]3CC=C4c5sc(Nc6ccc(Cl)cn6)nc5CC[C@]4(C)[C@H]3CC[C@@]21C` yielded a growth (MDA-MB-435 melanoma) of 41.4%, a growth (SW-620 colon) of 29.5% and a growth (MCF7 breast) of 17.6%. It also gave a growth (HCT-116 colon) of 34.5%, a growth (HCC-2998 colon) of 80% and a growth (KM12 colon) of 38.9%.
